In publication PMC12864922, “TDP-43 directly inhibits mRNA accumulation in neurites through modulation of mRNA stability”:
Whole data set: some 9,900 sequences, median “r (bound/input frequency ratio)” near 0.7, cut for the highest 2% near 6.5. This excerpt belongs to a sample that is enriched for the highest values.

B1: ENSMUSG00000090935.640|Synj2bp|188:194 (ssRNA)
RNA: GGGAGUUCUACAGUCCGACGAUCGCUUCGAUAUCCGCAUGCUAAGAAUAAAGUAUUUUCCUAGGACUACAUAGUUGGUAAAAGAGAAUCAUGAUUUAAACUCUGGACUAUGGAUGGCAGUAUCAGUAAUAUUCCCUCAUAGCUAGCAGUCCUCAUGCAAGGUCUCUGAACAAAAGCAACGUAUCACCUGCAAAUGCUUGGGUUUCAUCCCAUUCUUAUGGAGUGAGAUGACACACACCCAGCCAGCAACUCUGUCCUUCUAGGUAACUGGUUCAUGCUGAACCUUGAGAUUCACCACUGUCAGCUCUUGCGGUCGCACUAGUGUGGAAUUCUCGGGUGUCAAGG
B2: ENSMUSG00000032194.203|Kank2|47:51 (ssRNA)
RNA: GGGAGUUCUACAGUCCGACGAUCGCUUCGAUAUCCGCAUGCUACUGCACCUUUCUCUAACUGGGGUUCCUUUCUGGCCCCAGGAUCUCACACACGUUCGUGGGGGGAUUUUGUUGUUGUUUCUUUGUUUCUUUUCUUCAUAAAGAAGAAAAAGGAAACAACUUCUAGAUGUGCCUUGCGAUAGGGAGGACUUUGUCCUCUCAAGUCUCCCUGUCGUAUCCAGAUCACAGCUGAACCCACUGGGCCUUGGCGCCAAACCUCAGCAGGGCAGCAUUGAGACUCAUGGACUAAAGGAAAGUGUUCACUCUUGCGGUCGCACUAGUGUGGAAUUCUCGGGUGUCAAGG
B3: ENSMUSG00000004113.196|Cacna1b (ssRNA)
RNA: GGGAGUUCUACAGUCCGACGAUCGCUUCGAUAUCCGCAUGCUACUGGCUCCUCUGCUCAACCAAGUGCCUGAUCUCUGGCUCUGAGCAUCGUGGAUGAGGUACGGCCUCAGGAAGCAUCGGGUGGAUUGGGUGGGAGCUGCUCAGAGCAGCACGGGGGCUUGUGUCUUAGGGACAUUGACAGUGUCCAUCAGCAUGUCAGAGAAGCAGCUGUAGUGCCCGUGUUUCUCCCUGAGUCAUGGGUUCUGAAGAAGCCAGAGCGGCACAAUGCGUGCUUGCAUGAGGCACUUUCAGCCUUUUUAAAUCUCUUGCGGUCGCACUAGUGUGGAAUUCUCGGGUGUCAAGG
B4: ENSMUSG00000061578.342|Ksr2 (ssRNA)
RNA: GGGAGUUCUACAGUCCGACGAUCGCUUCGAUAUCCGCAUGCUAUGCCCUUAAGCUAGGGUCCUUCAAGCAUCCACAGACUUAGAGUGUGGUGGUAACAUGCUUGUAAUCCUGGCACUCUGGAGGCUGAGGCAGGAGGAUAACAAGUCUAGACUAUAUAUGAUUUCUGAGGGUCUGUUAGUGAAUAAGUACCUGGAUGACAUGGGACAAGUCCCAGCCUUCCCUGCUCCUGCGCUGCUCUUCCUCUUAUGGGAUAGGGUCUAGGUCAAAUGUCACCUCUUCACUCUUGCUCUUUCCUGACCUCCCUCUUGCGGUCGCACUAGUGUGGAAUUCUCGGGUGUCAAGG
B5: ENSMUSG00000028439.70|Fam219a|208:212 (ssRNA)
RNA: GGGAGUUCUACAGUCCGACGAUCGCUUCGAUAUCCGCAUGCUAAAGGCCAGGAGGCCAAAUGUAAGCGUUGGGUGAAGGGAUCACAGGGCCGGAAGGUUGGCCCCAGCCAGUGAAGCCAUGAAUCCCCCCCAAGCCCGGCUUGGAAAGGAAGGAAAGGGGUUUUGAGAAGAAAAGGAUCCAAGCAAUGGGGGCAGUUCUCACACCUCAGAGCCCCUCUCCCCAAACCCUGUGCCAGCCCAUAUACCUAUUACACAUUUCCCCUCAUCUCCAGAUGGGAAGCCUGGCAGCGCUGUCCAAAGGGACUCUUGCGGUCGCACUAGUGUGGAAUUCUCGGGUGUCAAGG
B6: ENSMUSG00000031028.478|Tub (ssRNA)
RNA: GGGAGUUCUACAGUCCGACGAUCGCUUCGAUAUCCGCAUGCUACUCUUUCUCCCAUGGUUCUGAGCAGGCGACUGUCAAGGAAGUGUGUUGUCAGUUCACUGGAGGAGGAGCUGAGAUGUGCACCCUUUUAAAUGAACAUGGGGUGGUGAUGGUGCCUUAACAAUCUUGACACUAAGGUGAAGCAAGCAAGUAAGGUGUGUGCCUCUGGGAAGACAGGAGUCGGAAGCCAAGGUGUGUGGCAACAGUCUGGAAGAGAGCUUUUGGUAAUCAUACCGUCUUCAGUGACAAGGCAACAAUGCUGUCUCUUGCGGUCGCACUAGUGUGGAAUUCUCGGGUGUCAAGG
B7: ENSMUSG00000031028.482|Tub|17:22;129:135;166:172 (ssRNA)
RNA: GGGAGUUCUACAGUCCGACGAUCGCUUCGAUAUCCGCAUGCUAGGCGACUGUCAAGGAACACACAUGUCAGUUCACUGGAGGAGGAGCUGAGAUGUGCACCCUUUUAAAUGAACAUGGGGUGGUGAUGGUGCCUUAACAAUCUUGACACUAAGGUGAAGCAAGCAAGUAAGCACACACCCUCUGGGAAGACAGGAGUCGGAAGCCAAGCACACACGCAACAGUCUGGAAGAGAGCUUUUGGUAAUCAUACCGUCUUCAGUGACAAGGCAACAAUGCUGUAAAGUGGGUUUGUUUGGUUUUGUUCUCUUGCGGUCGCACUAGUGUGGAAUUCUCGGGUGUCAAGG
B8: ENSMUSG00000031028.484|Tub (ssRNA)
RNA: GGGAGUUCUACAGUCCGACGAUCGCUUCGAUAUCCGCAUGCUAGGAAGUGUGUUGUCAGUUCACUGGAGGAGGAGCUGAGAUGUGCACCCUUUUAAAUGAACAUGGGGUGGUGAUGGUGCCUUAACAAUCUUGACACUAAGGUGAAGCAAGCAAGUAAGGUGUGUGCCUCUGGGAAGACAGGAGUCGGAAGCCAAGGUGUGUGGCAACAGUCUGGAAGAGAGCUUUUGGUAAUCAUACCGUCUUCAGUGACAAGGCAACAAUGCUGUAAAGUGGGUUUGUUUGGUUUUGUUUUUUCUUUCUCUCUCUUGCGGUCGCACUAGUGUGGAAUUCUCGGGUGUCAAGG
B9: ENSMUSG00000031028.482|Tub (ssRNA)
RNA: GGGAGUUCUACAGUCCGACGAUCGCUUCGAUAUCCGCAUGCUAGGCGACUGUCAAGGAAGUGUGUUGUCAGUUCACUGGAGGAGGAGCUGAGAUGUGCACCCUUUUAAAUGAACAUGGGGUGGUGAUGGUGCCUUAACAAUCUUGACACUAAGGUGAAGCAAGCAAGUAAGGUGUGUGCCUCUGGGAAGACAGGAGUCGGAAGCCAAGGUGUGUGGCAACAGUCUGGAAGAGAGCUUUUGGUAAUCAUACCGUCUUCAGUGACAAGGCAACAAUGCUGUAAAGUGGGUUUGUUUGGUUUUGUUCUCUUGCGGUCGCACUAGUGUGGAAUUCUCGGGUGUCAAGG
B10: ENSMUSG00000031028.479|Tub (ssRNA)
RNA: GGGAGUUCUACAGUCCGACGAUCGCUUCGAUAUCCGCAUGCUACUCCCAUGGUUCUGAGCAGGCGACUGUCAAGGAAGUGUGUUGUCAGUUCACUGGAGGAGGAGCUGAGAUGUGCACCCUUUUAAAUGAACAUGGGGUGGUGAUGGUGCCUUAACAAUCUUGACACUAAGGUGAAGCAAGCAAGUAAGGUGUGUGCCUCUGGGAAGACAGGAGUCGGAAGCCAAGGUGUGUGGCAACAGUCUGGAAGAGAGCUUUUGGUAAUCAUACCGUCUUCAGUGACAAGGCAACAAUGCUGUAAAGUGCUCUUGCGGUCGCACUAGUGUGGAAUUCUCGGGUGUCAAGG
B11: ENSMUSG00000031028.479|Tub|35:40;147:153;184:190 (ssRNA)
RNA: GGGAGUUCUACAGUCCGACGAUCGCUUCGAUAUCCGCAUGCUACUCCCAUGGUUCUGAGCAGGCGACUGUCAAGGAACACACAUGUCAGUUCACUGGAGGAGGAGCUGAGAUGUGCACCCUUUUAAAUGAACAUGGGGUGGUGAUGGUGCCUUAACAAUCUUGACACUAAGGUGAAGCAAGCAAGUAAGCACACACCCUCUGGGAAGACAGGAGUCGGAAGCCAAGCACACACGCAACAGUCUGGAAGAGAGCUUUUGGUAAUCAUACCGUCUUCAGUGACAAGGCAACAAUGCUGUAAAGUGCUCUUGCGGUCGCACUAGUGUGGAAUUCUCGGGUGUCAAGG
B12: ENSMUSG00000031028.483|Tub (ssRNA)
RNA: GGGAGUUCUACAGUCCGACGAUCGCUUCGAUAUCCGCAUGCUAUGUCAAGGAAGUGUGUUGUCAGUUCACUGGAGGAGGAGCUGAGAUGUGCACCCUUUUAAAUGAACAUGGGGUGGUGAUGGUGCCUUAACAAUCUUGACACUAAGGUGAAGCAAGCAAGUAAGGUGUGUGCCUCUGGGAAGACAGGAGUCGGAAGCCAAGGUGUGUGGCAACAGUCUGGAAGAGAGCUUUUGGUAAUCAUACCGUCUUCAGUGACAAGGCAACAAUGCUGUAAAGUGGGUUUGUUUGGUUUUGUUUUUUCUCUCUUGCGGUCGCACUAGUGUGGAAUUCUCGGGUGUCAAGG
B13: ENSMUSG00000031028.480|Tub (ssRNA)
RNA: GGGAGUUCUACAGUCCGACGAUCGCUUCGAUAUCCGCAUGCUAUGGUUCUGAGCAGGCGACUGUCAAGGAAGUGUGUUGUCAGUUCACUGGAGGAGGAGCUGAGAUGUGCACCCUUUUAAAUGAACAUGGGGUGGUGAUGGUGCCUUAACAAUCUUGACACUAAGGUGAAGCAAGCAAGUAAGGUGUGUGCCUCUGGGAAGACAGGAGUCGGAAGCCAAGGUGUGUGGCAACAGUCUGGAAGAGAGCUUUUGGUAAUCAUACCGUCUUCAGUGACAAGGCAACAAUGCUGUAAAGUGGGUUUGCUCUUGCGGUCGCACUAGUGUGGAAUUCUCGGGUGUCAAGG
B14: ENSMUSG00000031028.481|Tub (ssRNA)
RNA: GGGAGUUCUACAGUCCGACGAUCGCUUCGAUAUCCGCAUGCUAUGAGCAGGCGACUGUCAAGGAAGUGUGUUGUCAGUUCACUGGAGGAGGAGCUGAGAUGUGCACCCUUUUAAAUGAACAUGGGGUGGUGAUGGUGCCUUAACAAUCUUGACACUAAGGUGAAGCAAGCAAGUAAGGUGUGUGCCUCUGGGAAGACAGGAGUCGGAAGCCAAGGUGUGUGGCAACAGUCUGGAAGAGAGCUUUUGGUAAUCAUACCGUCUUCAGUGACAAGGCAACAAUGCUGUAAAGUGGGUUUGUUUGGUCUCUUGCGGUCGCACUAGUGUGGAAUUCUCGGGUGUCAAGG

These binders were tested against TDP-43 (Homo sapiens, UniProt Q13148 1-414) (assay: RNA Bind-n-Seq with designed 260-mer pool; 25 mM Tris-HCl, 150 mM KCl, 3 mM MgCl2, BSA (printed 500 mg/mL), 20 units/mL SUPERase IN; pH not stated; 500 nM RNA pool, 1 h, 4 C; TDP-43 5, 50, 500 nM; high values mean tight binding). Conditions: protein: recombinant; tags: SBP (GST cleaved off with PreScission; pGEX-GST-SBP).
Summary of the method: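 For each oligo, R gives binding as its mapped-read-normalized abundance after pulldown divided by its abundance in input. Bead-captured SBP-tagged TDP-43 (5, 50 or 500 nM) was incubated with 500 nM of an in vitro-transcribed 260-nt 3′ UTR oligo pool for 1 h at 4 °C in 25 mM Tris-HCl, 150 mM KCl, 3 mM MgCl2, BSA and SUPERase IN on streptavidin beads. Washed, biotin-eluted RNA was reverse transcribed, PCR-amplified and sequenced.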

Sequence of TDP-43 (Q13148 whole entry): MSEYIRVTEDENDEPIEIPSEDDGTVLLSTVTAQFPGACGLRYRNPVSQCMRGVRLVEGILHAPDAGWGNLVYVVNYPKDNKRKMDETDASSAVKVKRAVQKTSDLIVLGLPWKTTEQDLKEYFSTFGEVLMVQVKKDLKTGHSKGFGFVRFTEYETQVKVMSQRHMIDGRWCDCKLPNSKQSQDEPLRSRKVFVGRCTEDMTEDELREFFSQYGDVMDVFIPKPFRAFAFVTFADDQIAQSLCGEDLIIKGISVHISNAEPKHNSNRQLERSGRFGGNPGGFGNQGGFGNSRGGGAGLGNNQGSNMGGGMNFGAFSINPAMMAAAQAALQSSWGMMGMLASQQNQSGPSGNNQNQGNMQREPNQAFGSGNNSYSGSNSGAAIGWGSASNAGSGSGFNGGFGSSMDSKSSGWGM

Binder	binding signal
B1	0.142 R (bound/input frequency ratio)
B2	0.294 R (bound/input frequency ratio)
B3	1.41 R (bound/input frequency ratio)
B4	0.306 R (bound/input frequency ratio)
B5	0.319 R (bound/input frequency ratio)
B6	2.52 R (bound/input frequency ratio)
B7	1.47 R (bound/input frequency ratio)
B8	4.79 R (bound/input frequency ratio)
B9	6.54 R (bound/input frequency ratio)
B10	6.66 R (bound/input frequency ratio)
B11	0.829 R (bound/input frequency ratio)
B12	3.98 R (bound/input frequency ratio)
B13	6.51 R (bound/input frequency ratio)
B14	5.19 R (bound/input frequency ratio)
